Data taken from PubChem BioAssay (NCI).
This is part of a sample that, as a whole, favours compounds with a hit. Of some 79,000 tested, about 15% had one in any assay. Calls of active or inactive are those of the source. Rule as the data show it: active = growth inhibition above about 70%; inactive = the rest.

Key:
[1] = NCI Yeast Anticancer Drug Screen. Data for the mlh1 strain (AID 171);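 also: 0% = growth of vehicle-treated control cultures of the same strain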; conditions: S. cerevisiae mlh1 strain growth inhibition, hits give high values
In short: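 A yeast strain with a defined genetic lesion serves as the test organism. Cultures receive compound or vehicle, and growth is measured.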

[2] = NCI Yeast Anticancer Drug Screen. Data for the sgs1 strain (AID 173);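 also: 0% = growth of vehicle-only control cultures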; conditions: S. cerevisiae sgs1 mutant, hits give high values
In short: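 A genetically defined yeast mutant is incubated with the test compound, and its growth is compared to that of the same strain given vehicle.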

[3] = NCI Yeast Anticancer Drug Screen. Data for the mlh1 rad18 strain (AID 175); conditions: S. cerevisiae mlh1 rad18 strain growth inhibition, hits give high values
In short: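 Steps: expose repair-defective yeast to compound; measure growth; express inhibition against vehicle-treated controls.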

[4] = NCI Yeast Anticancer Drug Screen. Data for the rad18 strain (AID 177); conditions: S. cerevisiae rad18 mutant growth inhibition, hits give high values
In short: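 Measured value is growth inhibition of a yeast strain bearing a DNA repair alteration, referenced to vehicle-treated cells.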

[5] = NCI Yeast Anticancer Drug Screen. Data for the rad52 strain (AID 147);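 also: 0% = growth of vehicle-treated control cultures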; conditions: S. cerevisiae rad52 mutant growth inhibition, hits give high values
In short: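 Here a repair-compromised yeast strain receives each compound; its growth is then quantified and normalised to vehicle-only controls.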

[6] = NCI Yeast Anticancer Drug Screen. Data for the wt1 strain (AID 149);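 also: 0% = growth of vehicle-treated wt1 cultures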; conditions: S. cerevisiae wt1 strain (SPY 50644) growth inhibition, hits give high values
In short: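 The wt1 strain was treated with compounds, and growth was compared with vehicle-treated cultures to give inhibition.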

[7] = NCI Yeast Anticancer Drug Screen. Data for the mgt1 strain (AID 153); conditions: S. cerevisiae mgt1 mutant growth inhibition, hits give high values
In short: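 Measured: inhibition of mgt1 yeast growth by compound, normalized to vehicle-treated cultures.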

[8] = NCI Yeast Anticancer Drug Screen. Data for the rad50 strain (AID 155);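 also: 0% = growth of vehicle-only cultures of the same strain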; conditions: S. cerevisiae rad50 strain growth inhibition, hits give high values
In short: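 Cells are treated with compound, grown, and their growth is then scored against vehicle-only cultures of the same repair-deficient yeast strain.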

[9] = NCI Yeast Anticancer Drug Screen. Data for the mec2-1 strain (AID 157); conditions: S. cerevisiae mec2-1 strain, hits give high values
In short: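 Using mec2-1 yeast: add compound, measure growth, express inhibition versus vehicle-treated cultures.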

[10] = NCI Yeast Anticancer Drug Screen. Data for the rad14 strain (AID 159);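 also: 0% = growth of vehicle-treated control cultures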; conditions: S. cerevisiae rad14 strain growth inhibition, hits give high values
In short: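 Readout: yeast growth inhibition, referenced to vehicle-only cultures. Strain bears a defined alteration in DNA damage repair.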

[11] = NCI Yeast Anticancer Drug Screen. Data for the sgs1 mgt1 strain (AID 161);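 also: 0% = growth of cultures given vehicle only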; conditions: S. cerevisiae sgs1 mgt1 strain, hits give high values
In short: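 Percent growth inhibition was derived by comparing compound-exposed mutant yeast with vehicle-exposed cultures. The strain carries alterations in DNA damage repair.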

[12] = NCI Yeast Anticancer Drug Screen. Data for the CLN2oe strain (AID 163);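 also: 0% = growth of vehicle-only control cultures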; conditions: S. cerevisiae CLN2oe strain, hits give high values
In short: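 Whole-cell yeast growth assay. A strain engineered for altered cell-cycle control received compound, and inhibition relative to vehicle-treated cultures was recorded.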

[13] = NCI Yeast Anticancer Drug Screen. Data for the cln2 rad14 strain (AID 165);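 also: 0% = growth equal to vehicle treated cultures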; conditions: S. cerevisiae cln2 rad14 strain, hits give high values
In short: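 Yeast strain cln2 rad14, bearing defects in cell cycle control and DNA repair, serves as the test system; values reflect growth inhibition compared with vehicle.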

[14] = NCI Yeast Anticancer Drug Screen. Data for the bub3 strain (AID 167); conditions: S. cerevisiae bub3 mutant strain, hits give high values
In short: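 Part of a panel of yeast mutants defective in DNA damage repair or cell cycle regulation. Each strain is grown with compound, and inhibition is calculated relative to solvent-treated cultures.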

[15] = NCI Yeast Anticancer Drug Screen. Data for the wt2 strain (AID 169);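 also: 0% = growth of vehicle-treated yeast cultures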; conditions: S. cerevisiae wt2 strain growth inhibition, hits give high values
In short: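 Treated yeast vs. vehicle-treated yeast: growth inhibition determined.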

[16] = at 5.0 µM (retest, dose inferred, filed as 0.5)
[17] = at 50.0 µM (retest, dose inferred, filed as 5.0)

Measured: growth inhibition

CC(=O)Nc1ccc(/C=C(\C#N)c2ccc(C)cc2)cc1
active: [3]; [17] 97%
inactive: [1]; at 1.2 µM -20% | [1]; at 3.7 µM -21% | [1]; at 11.0 µM -18% | [1]; at 33.0 µM -6% | [1]; at 100.0 µM -10% | [2]; at 1.2 µM -21% | [2]; at 3.7 µM -19% | [2]; at 11.0 µM -23% | [2]; at 33.0 µM -13% | [2]; at 100.0 µM -17% | [3]; [16] 34% | [3]; at 50.0 µM 24.6% | [4]; at 1.2 µM -18% | [4]; at 3.7 µM -9% | [4]; at 11.0 µM -17% | [4]; at 33.0 µM -3% | [4]; at 100.0 µM -16%

Nc1nc(Cl)c(Cl)c(Cl)n1
active: [5]; at 33.0 µM 88% | [5]; at 100.0 µM 99% | [6]; at 100.0 µM 99% | [7]; at 33.0 µM 90% | [7]; at 100.0 µM 99% | [8]; [17] 100% | [8]; at 100.0 µM 99% | [9]; at 33.0 µM 99% | [9]; [17] 99% | [9]; at 50.0 µM 72.4% | [9]; at 100.0 µM 99% | [10]; at 33.0 µM 99% | [10]; at 100.0 µM 99% | [11]; [17] 99% | [12]; at 100.0 µM 99% | [13]; [17] 99% | [14]; at 33.0 µM 92% | [14]; [17] 99% | [14]; at 100.0 µM 99% | [15]; at 33.0 µM 80% | [15]; at 100.0 µM 99% | [1]; at 33.0 µM 93% | [1]; at 100.0 µM 99% | [2]; at 33.0 µM 99% | [2]; at 100.0 µM 99% | [3]; [16] 80% | [3]; [17] 99% | [4]; at 33.0 µM 77% | [4]; at 100.0 µM 99%
inactive: [5]; at 1.2 µM 1% | [5]; at 3.7 µM 8% | [5]; at 11.0 µM 32% | [6]; at 1.2 µM -2% | [6]; at 3.7 µM 1% | [6]; at 11.0 µM 14% | [6]; at 33.0 µM 57% | [7]; at 1.2 µM 1% | [7]; at 3.7 µM 5% | [7]; at 11.0 µM 20% | [8]; at 1.2 µM 2% | [8]; at 3.7 µM 3% | [8]; [16] 44% | [8]; at 11.0 µM 17% | [8]; at 33.0 µM 51% | [8]; at 50.0 µM 47.3% | [9]; at 1.2 µM 2% | [9]; at 3.7 µM 14% | [9]; [16] 28% | [9]; at 11.0 µM 42% | [10]; at 1.2 µM 3% | [10]; at 3.7 µM 8% | [10]; at 11.0 µM 30% | [11]; [16] 59% | [11]; at 50.0 µM 32.3% | [12]; at 1.2 µM -1% | [12]; at 3.7 µM 0% | [12]; at 11.0 µM 14% | [12]; at 33.0 µM 30% | [13]; [16] 7% | [13]; at 50.0 µM 13.8% | [14]; at 1.2 µM -4% | [14]; at 3.7 µM 1% | [14]; [16] 27% | [14]; at 11.0 µM 18% | [14]; at 50.0 µM -8.05% | [15]; at 1.2 µM 0% | [15]; at 3.7 µM 4% | [15]; at 11.0 µM 17% | [1]; at 1.2 µM -2% | [1]; at 3.7 µM 3% | [1]; at 11.0 µM 18% | [2]; at 1.2 µM 1% | [2]; at 3.7 µM 14% | [2]; at 11.0 µM 45% | [3]; at 50.0 µM 30.4% | [4]; at 1.2 µM 1% | [4]; at 3.7 µM 5% | [4]; at 11.0 µM 19%

O=C(O)C1OC1(c1cccc(Cl)c1)c1ccccc1Cl (centres undefined)
inactive: [5]; at 1.2 µM -9% | [5]; at 3.7 µM -8% | [5]; at 11.0 µM 13% | [5]; at 33.0 µM 56% | [6]; at 1.2 µM -18% | [6]; at 3.7 µM -15% | [6]; at 11.0 µM -15% | [6]; at 33.0 µM 41% | [7]; at 1.2 µM 17% | [7]; at 3.7 µM 16% | [7]; at 11.0 µM 28% | [7]; at 33.0 µM 67% | [8]; at 1.2 µM 1% | [8]; at 3.7 µM 7% | [8]; [16] 43% | [8]; at 11.0 µM 12% | [8]; at 33.0 µM 48% | [8]; [17] 59% | [9]; at 1.2 µM -6% | [9]; at 3.7 µM -13% | [9]; [16] 57% | [9]; at 11.0 µM 2% | [9]; at 33.0 µM 58% | [9]; [17] 61% | [10]; at 1.2 µM -19% | [10]; at 3.7 µM -12% | [10]; at 11.0 µM -11% | [11]; [16] -12% | [13]; [16] 54% | [14]; at 1.2 µM 0% | [14]; at 3.7 µM -5% | [14]; [16] 30% | [14]; at 11.0 µM 9% | [15]; at 1.2 µM -35% | [15]; at 3.7 µM -20% | [15]; at 11.0 µM -18% | [15]; at 33.0 µM 26% | [1]; at 1.2 µM -26% | [1]; at 3.7 µM -25% | [1]; at 11.0 µM -10% | [1]; at 33.0 µM 37% | [2]; at 1.2 µM -13% | [2]; at 3.7 µM -5% | [2]; at 11.0 µM 1% | [2]; at 33.0 µM 51% | [3]; [16] 47% | [3]; [17] 53% | [4]; at 1.2 µM -6% | [4]; at 3.7 µM -16% | [4]; at 11.0 µM 3% | [4]; at 33.0 µM 57%
active: [5]; at 100.0 µM 91% | [6]; at 100.0 µM 93% | [7]; at 100.0 µM 95% | [8]; at 50.0 µM 90.1% | [8]; at 100.0 µM 88% | [9]; at 50.0 µM 92% | [9]; at 100.0 µM 94% | [10]; at 33.0 µM 75% | [10]; at 100.0 µM 91% | [11]; [17] 93% | [11]; at 50.0 µM 93.1% | [13]; [17] 96% | [13]; at 50.0 µM 90.7% | [14]; at 33.0 µM 70% | [14]; [17] 95% | [14]; at 50.0 µM 89.9% | [14]; at 100.0 µM 92% | [15]; at 100.0 µM 93% | [1]; at 100.0 µM 90% | [2]; at 100.0 µM 90% | [3]; at 50.0 µM 90.5% | [4]; at 100.0 µM 90%
